According to the supplement of paper PMC10849652:
About 8,800 targets were measured; listed, in parts, are those with a hit and a random draw of the rest. About 0.5% of all pairs of compound and target were hits. Unmarked numbers belong to inactive results.

How the values were obtained:
Test in all cases: log2 fold change, soluble protein after heating vs DMSO (PISA); higher = thermal stabilisation; K562 lysate, 10 uM; active = over 0.2 and 3.5 SD of the protein, either way, in both replicates (recomputed)
ibrutinib = compound: C=CC(=O)N1CCC[C@@H](n2nc(-c3ccc(Oc4ccccc4)cc3)c3c(N)ncnc32)C1 [ibrutinib]
Method in brief: (§1)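 The values are log-two fold changes in thermal stability compared with solvent controls and come from duplicates. They were obtained by TMTpro 16plex LC-MS/MS, with channel sums equalised, on the supernatant after 21,000xg for 90 min. That supernatant came from crude K562 extract at 1 mg/mL protein treated with 10 μM compound for 30 min, heated for 3 min across 48°C-58°C, pooled and brought to 0.5% NP-40 at 4°C.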

[1] = compound: CC(=O)c1cnc2ccc(-c3cc(Cl)c(O)c(Cl)c3)nc2c1N[C@H]1CC[C@H](CN(C)C)CC1
Method in brief: as §1

ralimetinib = compound: CC(C)(C)Cn1c(N)nc2ccc(-c3[nH]c(C(C)(C)C)nc3-c3ccc(F)cc3)nc21 [ralimetinib]
Method in brief: as §1

[2] = compound: CC(C)(O)CC(=O)NCCn1ccc2ncnc(Nc3ccc(Oc4cccc(C(F)(F)F)c4)c(Cl)c3)c21
Method in brief: as §1

[3] = compound: CC(C)C1=C2N=C(C=C(N2N=C1)NCC3=CC=CC=C3)NCCCCCCN
Method in brief: as §1

[4] = compound: CC1=C(C(CC(=O)N1)C2=CC=C(C=C2)C(F)(F)F)C(=O)NC3=C(C=C4C(=C3)C=NN4)F
Method in brief: as §1

[5] = compound: CC1=C(C2=C(C=C1)C(=O)C3=CC=CC=C3N2CCCN)C
Method in brief: as §1

[6] = compound: CC1=C(C=C(C=C1)NC(=O)C2=CC(=CC=C2)C(C)(C)C#N)NC3=CC4=C(C=C3)N=CN(C4=O)C
Method in brief: as §1

[7] = compound: CC1=C(C=C(C=C1)NC(=O)C2=CC(=CC=C2)N(C)C)NC(=O)C3=CC=C(C=C3)O
Method in brief: as §1

[8] = compound: CC1=CC=C(C=C1)SC2=C3C=C(SC3=CN=C2)C(=O)N
Method in brief: as §1

Sequence of UniProt P07947 (P07947 whole entry, looked up): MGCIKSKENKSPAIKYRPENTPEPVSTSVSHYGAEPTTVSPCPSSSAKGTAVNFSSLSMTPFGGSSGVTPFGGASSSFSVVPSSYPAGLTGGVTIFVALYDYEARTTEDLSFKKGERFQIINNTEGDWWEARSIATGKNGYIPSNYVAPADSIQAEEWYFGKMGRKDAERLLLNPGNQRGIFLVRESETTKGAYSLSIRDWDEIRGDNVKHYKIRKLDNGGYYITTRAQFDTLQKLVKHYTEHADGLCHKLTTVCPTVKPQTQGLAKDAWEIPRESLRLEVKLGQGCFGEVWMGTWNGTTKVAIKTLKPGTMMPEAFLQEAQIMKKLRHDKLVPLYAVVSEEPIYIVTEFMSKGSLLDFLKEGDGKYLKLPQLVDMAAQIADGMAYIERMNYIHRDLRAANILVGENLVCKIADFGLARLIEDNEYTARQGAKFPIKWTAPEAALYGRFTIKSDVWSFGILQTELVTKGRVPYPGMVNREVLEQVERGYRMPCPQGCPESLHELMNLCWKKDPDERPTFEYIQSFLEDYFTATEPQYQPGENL
Sequence of UniProt Q9P253 (Q9P253 whole entry, looked up): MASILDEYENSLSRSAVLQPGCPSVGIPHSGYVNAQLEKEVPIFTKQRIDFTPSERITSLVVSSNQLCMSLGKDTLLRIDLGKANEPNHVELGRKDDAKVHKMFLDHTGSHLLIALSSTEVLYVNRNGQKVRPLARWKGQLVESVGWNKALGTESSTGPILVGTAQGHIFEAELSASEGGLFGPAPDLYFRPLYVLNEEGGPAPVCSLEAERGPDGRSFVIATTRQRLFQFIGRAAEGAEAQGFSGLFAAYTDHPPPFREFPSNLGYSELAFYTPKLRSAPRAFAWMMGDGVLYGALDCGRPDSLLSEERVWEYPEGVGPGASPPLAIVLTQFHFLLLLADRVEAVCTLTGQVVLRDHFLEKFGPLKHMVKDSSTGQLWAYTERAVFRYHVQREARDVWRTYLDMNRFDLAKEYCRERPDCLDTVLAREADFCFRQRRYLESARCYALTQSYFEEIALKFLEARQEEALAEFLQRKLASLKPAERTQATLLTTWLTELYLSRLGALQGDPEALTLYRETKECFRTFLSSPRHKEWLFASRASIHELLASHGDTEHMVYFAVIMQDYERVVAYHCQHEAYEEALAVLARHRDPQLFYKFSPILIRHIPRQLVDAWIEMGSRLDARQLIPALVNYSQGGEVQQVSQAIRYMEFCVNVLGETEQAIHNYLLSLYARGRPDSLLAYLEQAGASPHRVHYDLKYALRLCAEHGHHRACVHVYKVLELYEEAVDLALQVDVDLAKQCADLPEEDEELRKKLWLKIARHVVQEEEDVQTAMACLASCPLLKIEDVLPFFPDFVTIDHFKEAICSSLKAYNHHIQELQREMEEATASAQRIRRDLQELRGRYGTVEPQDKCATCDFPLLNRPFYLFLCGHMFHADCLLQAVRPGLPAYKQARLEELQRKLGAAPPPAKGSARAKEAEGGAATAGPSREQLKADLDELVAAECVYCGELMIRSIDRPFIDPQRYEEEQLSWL
Sequence of UniProt Q6EMK4 (Q6EMK4 whole entry, looked up): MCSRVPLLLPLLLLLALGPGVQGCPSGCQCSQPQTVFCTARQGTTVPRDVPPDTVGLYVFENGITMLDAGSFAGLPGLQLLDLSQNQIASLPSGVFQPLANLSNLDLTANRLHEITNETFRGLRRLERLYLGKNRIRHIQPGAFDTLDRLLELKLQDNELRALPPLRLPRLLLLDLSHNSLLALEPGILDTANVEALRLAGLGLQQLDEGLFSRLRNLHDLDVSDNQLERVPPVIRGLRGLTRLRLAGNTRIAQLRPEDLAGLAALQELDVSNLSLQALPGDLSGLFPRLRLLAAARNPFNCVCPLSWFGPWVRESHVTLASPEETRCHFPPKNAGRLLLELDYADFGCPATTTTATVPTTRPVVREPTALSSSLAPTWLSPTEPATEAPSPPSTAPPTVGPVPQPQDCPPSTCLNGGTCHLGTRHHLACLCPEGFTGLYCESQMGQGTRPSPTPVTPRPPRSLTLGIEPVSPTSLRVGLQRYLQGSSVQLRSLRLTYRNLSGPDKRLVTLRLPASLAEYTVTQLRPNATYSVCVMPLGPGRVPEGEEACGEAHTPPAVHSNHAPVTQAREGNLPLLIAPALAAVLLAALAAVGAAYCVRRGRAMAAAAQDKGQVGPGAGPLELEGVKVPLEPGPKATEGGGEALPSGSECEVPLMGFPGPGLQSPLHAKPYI
Sequence of UniProt Q6WRX3 (Q6WRX3 whole entry, looked up): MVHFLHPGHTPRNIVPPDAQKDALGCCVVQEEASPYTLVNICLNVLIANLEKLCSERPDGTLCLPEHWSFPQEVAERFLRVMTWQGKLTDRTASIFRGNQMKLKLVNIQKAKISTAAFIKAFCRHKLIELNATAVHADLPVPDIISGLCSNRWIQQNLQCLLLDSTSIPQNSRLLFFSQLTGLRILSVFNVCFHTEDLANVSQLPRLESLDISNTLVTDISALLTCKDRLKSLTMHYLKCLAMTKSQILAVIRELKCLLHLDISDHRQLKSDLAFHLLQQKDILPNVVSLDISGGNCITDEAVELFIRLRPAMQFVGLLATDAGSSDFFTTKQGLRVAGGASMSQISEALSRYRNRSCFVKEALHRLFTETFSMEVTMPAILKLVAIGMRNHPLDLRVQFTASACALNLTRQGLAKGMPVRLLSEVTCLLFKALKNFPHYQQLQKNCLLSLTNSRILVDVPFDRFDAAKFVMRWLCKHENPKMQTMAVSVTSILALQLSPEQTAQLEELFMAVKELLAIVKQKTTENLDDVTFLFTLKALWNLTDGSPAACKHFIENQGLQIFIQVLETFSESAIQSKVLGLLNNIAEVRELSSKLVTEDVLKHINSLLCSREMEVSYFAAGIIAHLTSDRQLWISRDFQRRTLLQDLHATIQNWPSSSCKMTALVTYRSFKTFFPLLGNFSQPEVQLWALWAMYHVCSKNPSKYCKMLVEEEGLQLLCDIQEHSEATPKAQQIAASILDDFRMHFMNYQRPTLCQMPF
Sequence of UniProt Q9NUA8 (Q9NUA8 whole entry, looked up): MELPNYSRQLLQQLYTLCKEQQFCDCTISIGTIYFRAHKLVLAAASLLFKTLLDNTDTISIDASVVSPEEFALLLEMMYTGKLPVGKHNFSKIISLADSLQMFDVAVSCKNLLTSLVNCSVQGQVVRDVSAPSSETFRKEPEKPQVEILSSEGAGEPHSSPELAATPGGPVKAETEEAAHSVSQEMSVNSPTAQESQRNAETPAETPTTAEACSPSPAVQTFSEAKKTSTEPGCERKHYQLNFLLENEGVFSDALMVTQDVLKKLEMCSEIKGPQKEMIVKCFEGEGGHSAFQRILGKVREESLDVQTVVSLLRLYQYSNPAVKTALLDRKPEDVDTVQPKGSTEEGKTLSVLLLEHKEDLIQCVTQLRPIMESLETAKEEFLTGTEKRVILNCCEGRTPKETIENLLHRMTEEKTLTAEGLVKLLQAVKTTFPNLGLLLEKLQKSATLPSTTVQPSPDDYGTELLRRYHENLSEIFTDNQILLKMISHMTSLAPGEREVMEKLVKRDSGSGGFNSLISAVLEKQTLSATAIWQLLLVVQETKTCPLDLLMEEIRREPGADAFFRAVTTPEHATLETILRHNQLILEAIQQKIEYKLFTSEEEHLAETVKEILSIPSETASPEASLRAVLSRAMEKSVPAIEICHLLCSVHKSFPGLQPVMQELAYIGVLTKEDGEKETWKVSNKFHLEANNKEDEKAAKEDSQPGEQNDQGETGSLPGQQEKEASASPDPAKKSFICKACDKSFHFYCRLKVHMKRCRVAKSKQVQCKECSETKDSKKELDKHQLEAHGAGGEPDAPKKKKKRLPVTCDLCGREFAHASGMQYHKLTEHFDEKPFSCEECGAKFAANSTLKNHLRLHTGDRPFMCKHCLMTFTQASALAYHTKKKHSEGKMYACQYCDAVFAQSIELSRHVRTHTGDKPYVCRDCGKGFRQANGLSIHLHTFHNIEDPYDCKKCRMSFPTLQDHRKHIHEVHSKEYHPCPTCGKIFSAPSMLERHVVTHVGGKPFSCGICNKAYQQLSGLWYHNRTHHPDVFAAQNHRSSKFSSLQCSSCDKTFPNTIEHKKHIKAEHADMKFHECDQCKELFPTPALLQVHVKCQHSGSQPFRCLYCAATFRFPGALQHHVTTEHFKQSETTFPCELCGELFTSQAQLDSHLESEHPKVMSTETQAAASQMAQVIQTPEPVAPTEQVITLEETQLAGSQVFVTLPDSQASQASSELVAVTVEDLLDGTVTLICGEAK
Sequence of UniProt Q8IUH5 (Q8IUH5 whole entry, looked up): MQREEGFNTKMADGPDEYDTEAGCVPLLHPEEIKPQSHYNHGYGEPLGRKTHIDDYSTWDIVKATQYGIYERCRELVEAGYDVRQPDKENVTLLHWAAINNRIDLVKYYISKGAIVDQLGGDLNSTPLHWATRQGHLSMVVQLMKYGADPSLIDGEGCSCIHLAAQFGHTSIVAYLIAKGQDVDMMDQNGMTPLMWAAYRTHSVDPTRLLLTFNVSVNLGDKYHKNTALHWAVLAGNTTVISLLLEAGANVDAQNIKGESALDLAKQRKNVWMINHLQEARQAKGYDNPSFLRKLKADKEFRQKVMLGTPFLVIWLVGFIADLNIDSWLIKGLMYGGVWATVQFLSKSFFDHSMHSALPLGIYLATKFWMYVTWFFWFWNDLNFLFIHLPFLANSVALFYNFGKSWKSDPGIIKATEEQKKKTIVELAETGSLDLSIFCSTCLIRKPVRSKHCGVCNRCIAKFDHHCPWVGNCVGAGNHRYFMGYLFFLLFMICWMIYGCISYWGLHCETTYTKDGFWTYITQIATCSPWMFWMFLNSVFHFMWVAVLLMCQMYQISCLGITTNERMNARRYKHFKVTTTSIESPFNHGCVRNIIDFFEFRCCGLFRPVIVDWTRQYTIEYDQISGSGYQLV
Sequence of UniProt P40337 (P40337 whole entry, looked up): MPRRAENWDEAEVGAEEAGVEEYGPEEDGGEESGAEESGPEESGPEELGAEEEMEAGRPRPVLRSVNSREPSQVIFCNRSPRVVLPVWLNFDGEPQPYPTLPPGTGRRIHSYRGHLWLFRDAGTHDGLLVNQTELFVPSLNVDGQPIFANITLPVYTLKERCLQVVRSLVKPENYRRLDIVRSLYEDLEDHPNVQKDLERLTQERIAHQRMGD

Target	log2 fold change (ibrutinib)	log2 fold change [1]	log2 fold change (ralimetinib)	log2 fold change [2]	log2 fold change [3]	log2 fold change [4]	log2 fold change [5]	log2 fold change [6]	log2 fold change [7]	log2 fold change [8]
YES1 (UniProt P07947)	0.988 (active)	-0.012	-0.259	0.511 (active)	0.061	0.2	0.044	0.192	-0.005	-0.131
WDR45 isoform 2 (UniProt Q9Y484)	0.018	0.014	0.13	0.111	-0.008	0.014	0.028	-0.04	-0.014	-0.036
XPOT (UniProt F5GYW6)		-0.027								0.041
ZNF652 (UniProt Q9Y2D9)								0.042		
ZNF644 (UniProt Q9H582)	0.07		-0.023	0.052	0.038	-0.061	0.042	-0.005	-0.02	
ZBTB40 (UniProt Q9NUA8)		0.035	0.096	-0.012	0.057	0.081	-0.042	0.009	-0.007	-0.044
WAC isoform 5 (UniProt Q9BTA9)			0.059	-0.145	-0.038		0.127		0.096	
ZSWIM8 isoform 4 (UniProt A7E2V4)	-0.08		0.101	-0.048	0.002	-0.017	0.28	-0.131	0.105	
VRK2 (UniProt Q86Y07)	0.049	0.106	0.155	-0.041	-0.037	-0.036	-0.026	-0.021	0.023	0.149
ULK3 isoform 4 (UniProt Q6PHR2)	-0.08	-0.024			-0.091		-0.06	0.094		0.08
YTHDF3 (UniProt Q7Z739)	-0.026	0.066	-0.014	-0.033	0.008	0.017	0.074	-0.334 (active)	0.009	0.096
ZNF593 (UniProt O00488)	0.018	0.17	0.096	0.013	-0.081		-0.017	-0.028	-0.034	-0.051
UNC13A (UniProt Q9UPW8)					0.022	-0.053				
ZFYVE19 isoform 3 (UniProt Q96K21)	0.085	-0.084								0.047
WSB1 (UniProt Q9Y6I7)			0.08	-0.006			-0.037		-0.028	
VPS4A (UniProt Q9UN37)	0.001	0	0.013	0.035	0	-0.035	-0.046	-0.039	0.045	0.025
YBEY (UniProt P58557)					0.016		-0.029			

Target	log2 fold change (ibrutinib)	log2 fold change [1]	log2 fold change (ralimetinib)	log2 fold change [2]	log2 fold change [3]	log2 fold change [4]	log2 fold change [5]	log2 fold change [6]	log2 fold change [7]	log2 fold change [8]
ZYG11A (UniProt Q6WRX3)	0.228	0.063	0.082	-0.087	-0.159	0.046			0.052	-0.315
WDR24 (UniProt Q96S15)	-0.044	-0.016	0.025	-0.022	0.041	0.055	-0.011	0.033	-0.034	0.021
ZNF146 (UniProt Q15072)							-0.187			
USP22 (UniProt Q9UPT9)	-0.031		0.023	0.006	0.027	-0.057	-0.034	0.065	0.056	
WAS (UniProt P42768)	-0.06				-0.01	0.071	0.143			
ZFYVE19 (UniProt Q96K21)	-0.051	-0.031	-0.004	0.009	-0.015	-0.028	-0.067	-0.037	-0.013	-0.042
ZDHHC17 (UniProt Q8IUH5)		-0.063	0.077	0.047		-0.001	0.161	-0.171	-0.067	-0.032
UTRN isoform 2 (UniProt P46939)	-0.03				-0.012					
VHL (UniProt P40337)	0.033		0.09	-0.027	0.06	-0.045	-0.109	-0.013	0.024	
UNKL (UniProt E9PDK2)	-0.191						-0.086	0.025		
URGCP (UniProt Q8TCY9)	0.081		-0.07	-0.515 (active)		-0.05	0.008		-0.042	
VASN (UniProt Q6EMK4)			0.332	0.172	-0.004		-0.255		-0.295	
ZSCAN26 (UniProt Q16670)								0.007		
ZKSCAN8 (UniProt Q15776)		0.514 (active)	-0.021	-0.002	0.229	0.098	0.008	-0.008	0.04	-0.054
VPS72 (UniProt Q15906)		0.016	0.046	-0.06	-0.028	-0.098	0.005	0	-0.01	-0.038
ZNF281 (UniProt Q9Y2X9)			-0.055	0.081	0.039		-0.008	-0.081	-0.041	
VPS18 (UniProt Q9P253)	-0.007	-0.026	0.038	-0.065	-0.022	0.004	-0.046	-0.004	-0.041	0.009
